The supplement of paper PMC10127200
Counter-ions that a name gives are not always drawn.

Assays:
Assay in all cases: Euclidean distance of Cell Painting phenotypic profile (signed KS, 77 features) to DMSO centroid (dimensionless distance); 5 or 10 uM (library dependent); higher = stronger phenotypic change vs DMSO (phenoactivity)
Conditions in all cases: 48 h
[1] = system: 786-O
In short: (§1)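 Phenoactivity is computed as Euclidean distance to the median vehicle profile. The profiles, drawn from 77 Harmony features scored as signed Kolmogorov-Smirnov statistics versus same-plate vehicle wells, were corrected for plate position, correlation-weighted and replicate-averaged at the top dose. Stained cells were imaged confocally at 20X (9 fields/well) after 48 h with library compounds at 10 or 5 uM, 0.1% DMSO final, in five cancer lines and a healthy fibroblast line.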

[2] = system: A549
In short: as §1

[3] = system: DU145
In short: as §1

[4] = system: FB
In short: as §1

[5] = system: HEPG2
In short: as §1

[6] = system: OVCAR4
In short: as §1

| Structure (SMILES) | Euclidean distance [1] | Euclidean distance [2] | Euclidean distance [3] | Euclidean distance [4] | Euclidean distance [5] | Euclidean distance [6] |
| --- | --- | --- | --- | --- | --- | --- |
| N#Cc1cc(-c2n[nH]c(-c3ccncc3)n2)ccn1 [Topiroxostat] | 1.19 | 1.05 | 1.49 | 1.16 | 0.521 | 1.32 |
| Oc1cc(O)c2c(c1)O[C@H](c1ccc(O)c(O)c1)[C@H](O)C2 [(-)Epicatechin] | 1.1 | 0.627 | 0.705 | 1.15 | 0.982 | 1.04 |
| NC(=O)c1ccc(N(C(N)=O)c2c(F)cccc2F)nc1-c1ccc(F)cc1F | 1.24 | 1.16 | 1.41 | 1.37 | 0.723 | 1.18 |
| CC(C)(Oc1ccc(Cl)cc1)C(=O)O [Clofibric Acid] | 0.903 | 0.74 | 0.644 | 0.793 | 0.498 | 0.547 |
| CCNC(=O)[C@H]1O[C@@H](n2cnc3c(N)nc(NCCc4ccc(CCC(=O)O)cc4)nc32)[C@H](O)[C@@H]1O | 0.618 | 0.662 | 0.916 | 0.846 | 0.636 | 0.752 |
| Cn1cc(C2=C(c3cccc(N)c3)C(=O)NC2=O)c2ccccc21 | 3.84 | 2.48 | 2.97 | 1.8 | 1.6 | 3.79 |
| CC(C)c1cc(-c2n[nH]c(=O)n2-c2ccc3c(ccn3C)c2)c(O)cc1O [Ganetespib (STA-9090)] | 3.55 | 2.86 | 4.37 | 2.43 | 3.34 | 2.93 |
| COc1ccc(CNc2nc(N3CCC[C@H]3CO)ncc2C(=O)NCc2ncccn2)cc1Cl [Avanafil] | 1.22 | 0.789 | 1.12 | 0.94 | 0.764 | 1.44 |
| CC(=O)OCC(=O)[C@@]1(O)CC[C@H]2[C@@H]3CCC4=CC(=O)C=C[C@]4(C)[C@H]3[C@@H](O)C[C@@]21C [Prednisolone Acetate] | 1.1 | 2.13 | 2.13 | 1.96 | 0.76 | 2.1 |
| C#C[C@]1(O)CC[C@H]2[C@@H]3CCC4=CCCC[C@@H]4[C@H]3CC[C@@]21C [Lynestrenol] | 1.13 | 1.3 | 1.48 | 1.17 | 0.777 | 1.41 |
| O=C(Cc1cccc(OC(F)(F)F)c1)Nc1ccc(CCCCc2nnc(NC(=O)Cc3ccccn3)s2)nn1 | 2.27 | 2.41 | 1.99 | 3.38 | 2.75 | 2.28 |
| C=CC(=O)N1CCC([C@@H]2CCNc3c(C(N)=O)c(-c4ccc(Oc5ccccc5)cc4)nn32)CC1 [Zanubrutinib (BGB-3111)] | 1.58 | 1.45 | 2.15 | 1.57 | 0.671 | 1.72 |
| COC1=C(OC)C(=O)C(CCCCCCCCCCO)=C(C)C1=O [Idebenone] | 1.45 | 0.641 | 0.677 | 1.22 | 1.05 | 0.744 |
| CCOc1nc2cccc(C(=O)O)c2n1Cc1ccc(-c2ccccc2-c2nnn[nH]2)cc1 [Candesartan] | 2.07 | 1.74 | 1.69 | 3.34 | 0.856 | 1.84 |
| NCC(=O)CCC(=O)O [5-Aminolevulinic acid HCl] | 1.2 | 0.994 | 1.81 | 1.12 | 1.61 | 2 |
| CC(C)Oc1ccc(-c2nc(-c3cccc4c3CC[C@@H]4NCCO)no2)cc1C#N [Ozanimod (RPC1063)] | 1.97 | 1.08 | 0.79 | 1.6 | 1.46 | 1.68 |
| CCOCCn1c(C2CCN(CCc3ccc(C(C)(C)C(=O)O)cc3)CC2)nc2ccccc21 [Bilastine] | 1.25 | 1.12 | 1.37 | 0.933 | 0.505 | 0.894 |
| CCC[S+]([O-])c1ccc2[nH]c(NC(=O)OC)nc2c1 (stereo not drawn) [Albendazole Oxide] | 1.29 | 1.23 | 0.768 | 0.918 | 0.943 | 1.26 |
| COc1ccc2cc([C@H](C)C(=O)O)ccc2c1 [Naproxen Sodium] | 1.02 | 0.936 | 0.948 | 0.856 | 0.593 | 0.977 |

| Structure (SMILES) | Euclidean distance [1] | Euclidean distance [2] | Euclidean distance [3] | Euclidean distance [4] | Euclidean distance [5] | Euclidean distance [6] |
| --- | --- | --- | --- | --- | --- | --- |
| Cc1cc(-n2c(=O)[nH]c(=O)n(C)c2=O)ccc1Oc1ccc(SC(F)(F)F)cc1 [Toltrazuril] | 1.07 | 0.597 | 0.914 | 0.686 | 0.651 | 1.41 |
| CC1=C(C(=O)Nc2cc3cn[nH]c3cc2F)C(c2ccc(C(F)(F)F)cc2)CC(=O)N1 (stereo not drawn) | 2.35 | 1.68 | 2.39 | 2.35 | 0.954 | 2.51 |
| CC(C)OC(=O)[C@H](C)N[P@](=O)(OC[C@H]1O[C@@H](n2ccc(=O)[nH]c2=O)[C@](C)(F)[C@@H]1O)Oc1ccccc1 [Sofosbuvir (PSI-7977. GS-7977)] | 1.34 | 0.693 | 1.07 | 0.694 | 0.59 | 1.01 |
| CC(C)(C)C(=O)C(Oc1ccc(Cl)cc1)n1ccnc1 (stereo not drawn) [Climbazole] | 0.898 | 0.838 | 0.641 | 1.02 | 0.579 | 1.29 |
| NCc1ccc(S(N)(=O)=O)cc1 [Mafenide Acetate] | 0.874 | 0.744 | 1.24 | 1.07 | 0.456 | 0.942 |
| COc1cc(F)c(F)c(Nc2ccc(I)cc2F)c1NS(=O)(=O)C1(C[C@H](O)CO)CC1 [Refametinib (RDEA119. Bay 86-9766)] | 2.91 | 2.51 | 2.83 | 3.57 | 1.79 | 2.27 |
| CN1CCC(COc2cnc(-c3cccc(Cn4nc(-c5cccc(C#N)c5)ccc4=O)c3)nc2)CC1 | 1.74 | 3.89 | 2.96 | 2.46 | 1.76 | 1.52 |
| COc1cccc(C=NCCN=Cc2cccc(OC)c2[O-])c1[O-].[Cl-].[Mn+3] | 1.28 | 0.596 | 0.577 | 0.887 | 2.11 | 1.14 |
| CC[C@H](CO)Nc1nc(NCc2ccccc2)c2ncn(C(C)C)c2n1 [Roscovitine (Seliciclib.CYC202)] | 2.13 | 2.16 | 1.28 | 1.32 | 1.82 | 1.84 |
| CN1[C@@H](CC(=O)c2ccccc2)CCC[C@H]1C[C@H](O)c1ccccc1 [Lobeline hydrochloride] | 1.09 | 0.739 | 1.56 | 1.44 | 0.499 | 1.16 |
| Cc1ncc([N+](=O)[O-])n1C [Dimetridazole] | 1.08 | 0.82 | 1.15 | 0.783 | 0.672 | 0.957 |
| c1cnc(NCc2ccc(CNc3ncccn3)cc2)nc1 | 1.17 | 0.784 | 0.977 | 0.642 | 0.488 | 1.22 |
| Nc1ccc2cc3ccc(N)cc3nc2c1 [Proflavine] | 3.98 | 3.75 | 4 | 4.15 | 4.17 | 4.45 |
| O=c1[nH]cnc2c1ncn2[C@H]1CC[C@@H](CO)O1 [Didanosine] | 1.21 | 1.3 | 1.12 | 0.891 | 0.649 | 0.793 |
| CNC[C@H](O)c1ccc(O)c(O)c1 [Epinephrine HCl] | 1.19 | 0.611 | 0.9 | 0.733 | 0.644 | 0.893 |
| N=C(N)NC(=O)Cc1c(Cl)cccc1Cl [Guanfacine Hydrochloride] | 1.58 | 0.941 | 1.05 | 1.09 | 0.41 | 0.929 |
| Cn1c([N+](=O)[O-])cnc1COC(N)=O [Ronidazole] | 1.13 | 0.834 | 0.687 | 1.01 | 0.646 | 1.59 |
| CCCNC(C)C(=O)Nc1ccccc1C (stereo not drawn) [Prilocaine hydrochloride] | 0.697 | 0.662 | 0.635 | 0.843 | 0.473 | 0.791 |
| CC(=O)Oc1ccccc1C(=O)O [Aspirin] | 0.701 | 0.531 | 0.625 | 0.734 | 0.608 | 0.816 |
